In assay [1] the target is Mitogen-activated protein kinase 3 (Homo sapiens) (UniProt P27361). In words: NVS_ENZ_hMAPK3: NovaScreen (NVS) Enzymatic Assay for human Mitogen-Activated Protein Kinase 3 (MAPK 3) (AID 2283177). The method in brief:
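Cell-free enzymatic assay with recombinant protein and specific substrate; fluorescence and electrophoretic mobility shift read-out 1 h after dosing. Primary screen duplicate at 25 uM; actives then run in concentration-response up to 50 uM, loss of signal versus DMSO.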

Assay [2] deals with human Ephrin type-A Receptor 2 (EphA2), EPHA2 (gene 1969) (UniProt P29317). The assay is described as follows: NVS_ENZ_hEphA2: NovaScreen (NVS) Enzymatic Assay for human Ephrin type-A Receptor 2 (EphA2) (AID 2283155). The method in brief: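 Cell-free recombinant EphA2 kinase with specific substrate, 1 h, fluorescence with electrophoretic mobility-shift separation of substrate and product. Primary screen at 25 uM in duplicate; hits retested in singleton concentration-response up to 50 uM, referenced to DMSO.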

Assay [3] deals with human Ephrin type-B Receptor 2 (EphB2), EPHB2 (gene 2048) (UniProt P29323). The assay is described as follows: NVS_ENZ_hEphB2: NovaScreen (NVS) Enzymatic Assay for human Ephrin type-B Receptor 2 (EphB2) (AID 2283156). The method in brief:
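Recombinant kinase with fluorescent substrate, product separated by electrophoretic mobility shift, read 1 h after dosing. Duplicate 25 uM screen, then singleton concentration-response to 50 uM max; loss of signal versus DMSO.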

For assay [4], the target named is human Ephrin type-A Receptor 1 (EphA1), EPHA1 (gene 2041) (UniProt P21709). In words: NVS_ENZ_hEphA1: NovaScreen (NVS) Enzymatic Assay for human Ephrin type-A Receptor 1 (EphA1) (AID 2283158).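 Also: activity is signal loss versus DMSO meaning EphA1 kinase inhibition.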 In outline: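 Recombinant kinase, fluorescent substrate, mobility-shift separation, fluorescence read at 1 h. Single-point duplicates at 25 uM; hits (e.g., ≥30% inhibition) run singleton concentration-response, max 50 uM. DMSO = negative control/baseline.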
human Ephrin type-A Receptor 1 (EphA1), EPHA1 (gene 2041), sequence (P21709 whole entry, looked up): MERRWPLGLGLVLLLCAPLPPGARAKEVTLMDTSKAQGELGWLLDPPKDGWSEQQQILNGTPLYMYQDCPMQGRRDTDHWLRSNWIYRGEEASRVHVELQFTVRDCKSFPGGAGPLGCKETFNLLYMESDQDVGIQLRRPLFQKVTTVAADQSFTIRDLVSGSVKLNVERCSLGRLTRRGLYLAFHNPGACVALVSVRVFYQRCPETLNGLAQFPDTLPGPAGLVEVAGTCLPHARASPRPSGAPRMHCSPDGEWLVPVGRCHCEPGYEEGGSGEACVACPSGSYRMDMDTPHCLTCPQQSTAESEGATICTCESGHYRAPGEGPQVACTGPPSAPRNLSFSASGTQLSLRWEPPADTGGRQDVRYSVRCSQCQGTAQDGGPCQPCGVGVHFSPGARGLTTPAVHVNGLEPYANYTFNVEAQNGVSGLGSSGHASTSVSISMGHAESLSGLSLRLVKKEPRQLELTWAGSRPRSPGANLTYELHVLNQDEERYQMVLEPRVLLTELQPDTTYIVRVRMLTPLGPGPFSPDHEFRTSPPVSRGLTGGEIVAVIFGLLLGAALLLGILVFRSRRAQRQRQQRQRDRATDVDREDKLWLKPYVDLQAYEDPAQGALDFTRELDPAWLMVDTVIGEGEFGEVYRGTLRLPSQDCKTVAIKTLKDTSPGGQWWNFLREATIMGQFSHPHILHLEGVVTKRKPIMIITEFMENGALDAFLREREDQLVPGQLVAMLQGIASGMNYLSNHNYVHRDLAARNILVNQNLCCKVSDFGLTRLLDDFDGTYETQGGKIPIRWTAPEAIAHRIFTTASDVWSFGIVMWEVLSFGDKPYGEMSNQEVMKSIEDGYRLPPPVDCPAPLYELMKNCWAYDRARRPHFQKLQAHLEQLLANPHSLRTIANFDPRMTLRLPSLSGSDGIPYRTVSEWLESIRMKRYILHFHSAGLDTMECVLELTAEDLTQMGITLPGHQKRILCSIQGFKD

For assay [5], the target named is human Fibroblast Growth Factor Receptor 1 (FGFR1), FGFR1 (gene 2260) (UniProt P11362). The assay is described as follows: NVS_ENZ_hFGFR1: NovaScreen (NVS) Enzymatic Assay for human Fibroblast Growth Factor Receptor 1 (FGFR1) (AID 2283159). The method in brief:
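Cell-free recombinant kinase with fluorescent substrate, product separated by electrophoretic mobility shift; read 1 hour after dosing, loss of signal relative to DMSO. Initial screen in duplicate at 25 uM, actives followed in concentration series.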

The target in assay [6] is Glycogen synthase kinase-3 beta (Homo sapiens) (UniProt P49841). In words: NVS_ENZ_hGSK3b: NovaScreen (NVS) Enzymatic Assay for human Glycogen Synthase Kinase-3 beta (GSK3b) (AID 2283165). In outline: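 Recombinant enzyme with specific fluorescent substrate, 1 h, product separated by electrophoretic mobility shift. Primary duplicate screen at 25 uM; actives (e.g. 30% inhibition) followed in singleton concentration-response to 50 uM. Signal loss fitted versus DMSO.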
Glycogen synthase kinase-3 beta (Homo sapiens), sequence (P49841 whole entry, looked up): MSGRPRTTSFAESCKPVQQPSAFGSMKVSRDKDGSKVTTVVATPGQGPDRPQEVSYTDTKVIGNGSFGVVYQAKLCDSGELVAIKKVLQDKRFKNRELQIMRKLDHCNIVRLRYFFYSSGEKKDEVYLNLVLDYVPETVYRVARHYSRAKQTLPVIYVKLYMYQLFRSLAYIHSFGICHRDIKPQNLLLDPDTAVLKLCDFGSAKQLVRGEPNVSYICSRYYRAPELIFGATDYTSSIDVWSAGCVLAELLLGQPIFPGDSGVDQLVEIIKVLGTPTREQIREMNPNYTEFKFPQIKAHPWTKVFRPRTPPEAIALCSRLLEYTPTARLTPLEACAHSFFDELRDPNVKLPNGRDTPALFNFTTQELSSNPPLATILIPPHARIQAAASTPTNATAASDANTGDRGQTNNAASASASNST

Assay [7] deals with human Janus Kinase 2 (Jak2), JAK2 (gene 3717) (UniProt O60674). The assay is described as follows: NVS_ENZ_hJak2: NovaScreen (NVS) Enzymatic Assay for human Janus Kinase 2 (Jak2) (AID 2283169). The method in brief:
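Cell-free recombinant human JAK2 enzyme activity assay, fluorescence/electrophoretic mobility shift read 1 h after dosing. Screened in duplicate at 25 uM, then concentration-response up to 50 uM; activity as signal loss relative to DMSO.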

Assay [8] addresses human MET Proto-Oncogene, Receptor Tyrosine Kinase (MET), MET (gene 4233) (UniProt P08581). In words: NVS_ENZ_hMet: NovaScreen (NVS) Enzymatic Assay for human MET Proto-Oncogene, Receptor Tyrosine Kinase (MET) (AID 2283180). In outline: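 Cell-free MET kinase assay using recombinant protein and fluorescent substrate, with mobility-shift separation; read 1 h after dosing. Primary duplicate at 25 uM; actives in singleton concentration-response to 50 uM maximum. Signal loss versus DMSO.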

Assay [9] addresses human IkappaB Kinase alpha (IKKa), CHUK (gene 1147) (UniProt O15111). The assay is described as follows: NVS_ENZ_hIKKa: NovaScreen (NVS) Enzymatic Assay for human IkappaB Kinase alpha (IKKa) (AID 2283167). In outline:
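Cell-free recombinant human IKKa with fluorescent substrate, product separated by electrophoretic mobility shift; read 1 hour after dosing. Primary screen duplicate at 25 uM, actives then concentration-response up to 50 uM; loss of signal relative to DMSO.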

For assay [10], the target named is human Elastase, ELANE (gene 1991) (UniProt P08246). The assay is described as follows: NVS_ENZ_hElastase: NovaScreen (NVS) Enzymatic Assay for human Elastase (AID 2283153). In outline:
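Cell-free elastase from human neutrophils, 1.5 h after dosing, activity read by absorbance. Primary screen in duplicate at 25 uM; hits (e.g., 30% inhibition) rerun in singleton concentration-response up to 50 uM, fitted versus DMSO.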

The target of assay [11] is human Esterase Plasma (ES), BCHE (gene 590) (UniProt P06276). The assay is described as follows: NVS_ENZ_hES: NovaScreen (NVS) Enzymatic Assay for human Esterase Plasma (ES) (AID 2283157). The method in brief:
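Chemicals were added to plasma-extracted human enzyme in a cell-free format, and activity was read colorimetrically after 0.25 hour. Activity loss was referenced to DMSO; concentration-response top dose was 50 uM.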

For assay [12], the target named is human Matrix Metalloproteinase-1 (MMP1), MMP1 (gene 4312) (UniProt P03956). The assay is described as follows: NVS_ENZ_hMMP1: NovaScreen (NVS) Enzymatic Assay for human Matrix Metalloproteinase-1 (MMP1) (AID 2283181). In outline:
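Human MMP1 enzyme activity measured by fluorescence 1 h after dosing, cell-free, with a specific substrate. Screened in duplicate at 25 uM; hits (e.g. 30% inhibition) run in concentration-response up to 50 uM; loss of signal versus DMSO.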

Assay [13] deals with human Ephrin type-B Receptor 1 (EphB1), EPHB1 (gene 2047) (UniProt P54762). The assay is described as follows: NVS_ENZ_hEphB1: NovaScreen (NVS) Enzymatic Assay for human Ephrin type-B Receptor 1 (EphB1) (AID 2283154). In outline: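 Cell-free kinase assay with recombinant enzyme, fluorescent substrate and electrophoretic mobility-shift separation of substrate and product; read 1 h after dosing. Single-concentration duplicate screen at 25 uM; loss of signal versus DMSO baseline.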
human Ephrin type-B Receptor 1 (EphB1), EPHB1 (gene 2047), sequence (P54762 whole entry, looked up): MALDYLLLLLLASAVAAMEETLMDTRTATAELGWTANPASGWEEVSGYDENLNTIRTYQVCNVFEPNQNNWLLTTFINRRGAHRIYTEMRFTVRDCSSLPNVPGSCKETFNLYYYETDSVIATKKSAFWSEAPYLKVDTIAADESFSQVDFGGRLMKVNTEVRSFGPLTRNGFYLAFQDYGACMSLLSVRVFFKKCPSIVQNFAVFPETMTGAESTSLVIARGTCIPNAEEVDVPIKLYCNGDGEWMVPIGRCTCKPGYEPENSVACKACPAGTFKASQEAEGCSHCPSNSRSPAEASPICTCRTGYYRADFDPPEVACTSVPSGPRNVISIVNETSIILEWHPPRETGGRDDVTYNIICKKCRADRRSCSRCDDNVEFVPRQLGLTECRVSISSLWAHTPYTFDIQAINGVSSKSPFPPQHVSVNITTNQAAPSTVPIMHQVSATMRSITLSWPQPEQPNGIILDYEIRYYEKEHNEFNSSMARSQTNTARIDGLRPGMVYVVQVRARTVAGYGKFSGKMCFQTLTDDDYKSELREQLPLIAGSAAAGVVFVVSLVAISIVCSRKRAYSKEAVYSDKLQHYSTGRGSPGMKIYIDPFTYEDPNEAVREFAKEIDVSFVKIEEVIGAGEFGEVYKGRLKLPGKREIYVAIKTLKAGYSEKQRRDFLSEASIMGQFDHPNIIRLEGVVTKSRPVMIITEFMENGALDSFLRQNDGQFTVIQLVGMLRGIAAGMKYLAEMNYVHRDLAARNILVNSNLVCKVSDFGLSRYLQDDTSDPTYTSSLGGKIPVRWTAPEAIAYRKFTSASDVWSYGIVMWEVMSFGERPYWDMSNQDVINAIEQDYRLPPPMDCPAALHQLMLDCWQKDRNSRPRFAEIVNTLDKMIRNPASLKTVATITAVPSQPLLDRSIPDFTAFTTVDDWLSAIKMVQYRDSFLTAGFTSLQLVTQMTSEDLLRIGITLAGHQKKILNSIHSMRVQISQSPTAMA

Assay [14] concerns the target human Dual Specificity Protein Phosphatase 3 (DUSP3), DUSP3 (gene 1845) (UniProt P51452). In words: NVS_ENZ_hDUSP3: NovaScreen (NVS) Enzymatic Assay for human Dual Specificity Protein Phosphatase 3 (DUSP3) (AID 2283152). In outline: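 Cell-free assay with recombinant human DUSP3 and fluorogenic substrate, read by fluorescence intensity. Primary screen ran duplicate at 25 uM; actives followed up in concentration series; loss of signal versus DMSO scored.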

Assay [15] has as its target human Mitogen-Activated Protein Kinase 1 (MAPK 1), MAPK1 (gene 5594) (UniProt P28482). In words: NVS_ENZ_hMAPK1: NovaScreen (NVS) Enzymatic Assay for human Mitogen-Activated Protein Kinase 1 (MAPK 1) (AID 2283175). The method in brief:
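Cell-free recombinant human MAPK1 enzymatic assay, fluorescence/electrophoretic mobility shift read at 1 h; loss of signal vs DMSO. Primary screen in duplicate at 25 uM; actives (e.g. ≥30% inhibition) run as concentration-response up to 50 uM.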

Assay [16] has as its target human FYN Proto-Oncogene, Src family Tyrosine Kinase (Fyn), FYN (gene 2534) (UniProt P06241). The assay is described as follows: NVS_ENZ_hFyn: NovaScreen (NVS) Enzymatic Assay for human FYN Proto-Oncogene, Src family Tyrosine Kinase (Fyn) (AID 2283161). The method in brief: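 Recombinant enzyme with fluorescent substrate, product separated by electrophoretic mobility shift; read 1 h after dosing. Duplicate 25 uM single-point screen, actives retested in concentration series; loss of signal vs DMSO.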

The target of assay [17] is Protein deacetylase HDAC6 (Homo sapiens) (UniProt Q9UBN7). The assay is described as follows: NVS_ENZ_hHDAC6: NovaScreen (NVS) Enzymatic Assay for human Histone Deacetylase 6 (HDAC6) (AID 2283164). In outline:
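Recombinant human HDAC6 with fluorescent substrate, 1 h; product separated from substrate by electrophoretic mobility shift. Primary screen in duplicate at 25 uM; actives retested singly in concentration-response up to 50 uM, fitted relative to DMSO.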

Results filed as inconclusive are left out. The source made the active and inactive calls. The calls were made as follows: active = hit-call score of the fitted dose curve at least 0.9, where 1 is the maximum; inconclusive = response in the unintended direction; inactive = score below 0.9.

human MET Proto-Oncogene, Receptor Tyrosine Kinase (MET), MET (gene 4233), sequence (P08581 whole entry, looked up): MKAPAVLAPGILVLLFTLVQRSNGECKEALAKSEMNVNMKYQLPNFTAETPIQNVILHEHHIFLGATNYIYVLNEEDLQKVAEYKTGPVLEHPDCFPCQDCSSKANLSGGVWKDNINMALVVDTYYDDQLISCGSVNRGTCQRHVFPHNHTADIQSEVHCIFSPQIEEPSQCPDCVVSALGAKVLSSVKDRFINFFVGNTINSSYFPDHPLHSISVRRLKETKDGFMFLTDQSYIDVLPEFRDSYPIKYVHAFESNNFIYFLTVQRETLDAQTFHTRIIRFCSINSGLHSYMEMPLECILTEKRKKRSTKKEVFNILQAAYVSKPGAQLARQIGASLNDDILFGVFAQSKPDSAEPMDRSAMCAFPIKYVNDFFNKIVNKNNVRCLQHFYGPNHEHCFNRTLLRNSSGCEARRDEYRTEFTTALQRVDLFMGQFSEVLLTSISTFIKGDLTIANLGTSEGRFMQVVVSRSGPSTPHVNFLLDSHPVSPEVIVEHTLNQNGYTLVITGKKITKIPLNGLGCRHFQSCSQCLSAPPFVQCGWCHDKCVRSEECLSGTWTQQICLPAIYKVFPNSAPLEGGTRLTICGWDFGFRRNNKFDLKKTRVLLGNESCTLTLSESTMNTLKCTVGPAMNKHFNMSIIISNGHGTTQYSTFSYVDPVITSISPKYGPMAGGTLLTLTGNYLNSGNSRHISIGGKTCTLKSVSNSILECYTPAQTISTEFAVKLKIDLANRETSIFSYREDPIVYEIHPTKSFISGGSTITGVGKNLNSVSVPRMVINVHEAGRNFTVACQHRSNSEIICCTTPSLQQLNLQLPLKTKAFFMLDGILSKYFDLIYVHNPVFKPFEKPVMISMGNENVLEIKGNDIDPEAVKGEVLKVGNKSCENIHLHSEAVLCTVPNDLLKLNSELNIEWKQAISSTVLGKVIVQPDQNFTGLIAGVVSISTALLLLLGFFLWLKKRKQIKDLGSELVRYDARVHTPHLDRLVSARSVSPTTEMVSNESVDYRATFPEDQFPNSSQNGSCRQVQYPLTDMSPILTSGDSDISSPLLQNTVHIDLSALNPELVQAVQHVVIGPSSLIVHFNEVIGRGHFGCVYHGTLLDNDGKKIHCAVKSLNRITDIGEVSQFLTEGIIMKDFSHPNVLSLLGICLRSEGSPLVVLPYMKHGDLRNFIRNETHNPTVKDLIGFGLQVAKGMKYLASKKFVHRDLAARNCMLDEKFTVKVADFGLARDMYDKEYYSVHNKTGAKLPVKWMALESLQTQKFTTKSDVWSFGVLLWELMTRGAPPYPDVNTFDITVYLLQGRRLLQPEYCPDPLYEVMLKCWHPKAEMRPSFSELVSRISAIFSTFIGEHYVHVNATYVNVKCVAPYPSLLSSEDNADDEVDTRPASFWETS
human Fibroblast Growth Factor Receptor 1 (FGFR1), FGFR1 (gene 2260), sequence (P11362 whole entry, looked up): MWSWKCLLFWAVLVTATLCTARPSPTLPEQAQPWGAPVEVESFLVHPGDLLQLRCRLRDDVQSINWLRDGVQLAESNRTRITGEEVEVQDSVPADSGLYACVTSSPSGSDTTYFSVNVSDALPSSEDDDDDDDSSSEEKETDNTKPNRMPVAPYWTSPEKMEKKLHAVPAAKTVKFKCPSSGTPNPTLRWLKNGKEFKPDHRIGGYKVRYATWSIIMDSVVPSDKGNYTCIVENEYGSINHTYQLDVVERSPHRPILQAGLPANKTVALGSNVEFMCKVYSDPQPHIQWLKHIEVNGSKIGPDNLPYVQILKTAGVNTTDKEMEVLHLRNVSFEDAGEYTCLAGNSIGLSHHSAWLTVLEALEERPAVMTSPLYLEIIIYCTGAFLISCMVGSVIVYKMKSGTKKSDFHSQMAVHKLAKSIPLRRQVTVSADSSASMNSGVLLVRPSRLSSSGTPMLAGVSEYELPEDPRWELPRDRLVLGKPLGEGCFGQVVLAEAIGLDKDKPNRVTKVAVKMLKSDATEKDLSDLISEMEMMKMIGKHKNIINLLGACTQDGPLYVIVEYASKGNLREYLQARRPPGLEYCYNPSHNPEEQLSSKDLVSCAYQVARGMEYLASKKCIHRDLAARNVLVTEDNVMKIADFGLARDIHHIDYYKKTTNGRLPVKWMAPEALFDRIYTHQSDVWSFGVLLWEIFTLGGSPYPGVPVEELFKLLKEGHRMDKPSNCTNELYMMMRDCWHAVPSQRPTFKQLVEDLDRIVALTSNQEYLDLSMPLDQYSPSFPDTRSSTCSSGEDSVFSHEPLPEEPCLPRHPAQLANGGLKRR
Mitogen-activated protein kinase 3 (Homo sapiens), sequence (P27361 whole entry, looked up): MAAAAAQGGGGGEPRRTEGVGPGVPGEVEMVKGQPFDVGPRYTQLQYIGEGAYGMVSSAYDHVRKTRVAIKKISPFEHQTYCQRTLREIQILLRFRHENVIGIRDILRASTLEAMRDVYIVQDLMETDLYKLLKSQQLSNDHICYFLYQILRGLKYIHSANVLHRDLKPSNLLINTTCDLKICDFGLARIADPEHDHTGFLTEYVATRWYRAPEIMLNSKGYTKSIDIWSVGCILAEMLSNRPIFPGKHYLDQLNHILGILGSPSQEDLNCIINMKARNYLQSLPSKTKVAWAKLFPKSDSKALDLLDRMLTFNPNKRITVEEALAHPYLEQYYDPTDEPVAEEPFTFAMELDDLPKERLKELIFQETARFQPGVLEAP

For the compound `CCNc1nc(Cl)nc(NCC)n1`, the outcome in assay [1] was inactive. `CCCN(CCC)c1c([N+](=O)[O-])cc(S(N)(=O)=O)cc1[N+](=O)[O-]`: the compound was called inactive in assay [2], in assay [3], in assay [4], in assay [5], in assay [6] and in [7]. Further, the call in [8] was inactive. As to `CC(C)(C)c1ccc(CSc2cnn(C(C)(C)C)c(=O)c2Cl)cc1`, the result in [9] was inactive.

In the case of `Oc1ccccc1-c1ccccc1`, the compound was called inactive in [10]. Turning to `CNC(=O)ON=CC(C)(C)SC`, the AC50 in assay [11] is 11.1 µM (active). On to `C=CCC1=C(C)C(OC(=O)C2C(C=C(C)C)C2(C)C)CC1=O` (stereo unspecified), for which the AC50 in assay [12] is 8.92 µM (active). Consider `N#Cc1cc(Br)c(O)c(Br)c1`, for which the result in assay [13], in [2] and in [4] was inactive. For `CCCC1COC(Cn2cncn2)(c2ccc(Cl)cc2Cl)O1` (stereo unspecified), in assay [12], the AC50 is 6.45 µM (active). Regarding `CC1COC(Cn2cncn2)(c2ccc(Oc3ccc(Cl)cc3)cc2Cl)O1` (stereo unspecified), the compound was called inactive in assay [14] and in assay [13]. Consider `CCOC(=O)C(Cl)Cc1cc(-n2nc(C)n(C(F)F)c2=O)c(F)cc1Cl` (stereo unspecified), for which the compound was classed as inactive in [14], in assay [11] and in assay [5]. Take `C=CCC1=C(C)[C@@H](OC(=O)[C@@H]2[C@@H](C=C(C)C)C2(C)C)CC1=O`: the call in assay [15] and in assay [1] was inactive. As for `COc1cnc(OC)n2nc(NS(=O)(=O)c3c(OCC(F)F)cccc3C(F)(F)F)nc12`, the call in [4] and in assay [1] was inactive. For `O=C(Nc1ccccc1)Nc1ccnc(Cl)c1`, the compound was called inactive in [16]. On to `N#Cc1nn(-c2c(Cl)cc(C(F)(F)F)cc2Cl)c(N)c1S(=O)C(F)(F)F` (stereo unspecified), for which the call in assay [5] was inactive.

With `CN(C)C(=S)SSC(=S)N(C)C`, the compound was called inactive in assay [8]. For `CS/C(C)=N/OC(=O)N(C)SN(C)C(=O)O/N=C(\C)SC`, in assay [11], the AC50 is 3.07 µM (active). The compound was classed as inactive in [17].

`C=CC1(C)OC(=O)N(c2cc(Cl)cc(Cl)c2)C1=O` (stereo unspecified): the compound was classed as inactive in [13]. In the case of `COP(=S)(OC)Oc1nc(Cl)c(Cl)cc1Cl`, the result in [10] and in [11] was inactive. On to `COc1nc(C)nc(NC(=O)NS(=O)(=O)c2ccccc2CCC(F)(F)F)n1`, for which, in assay [8], the call was inactive. As to `COc1ccc(C(c2ccc(OC)cc2)C(Cl)(Cl)Cl)cc1`, the outcome in assay [13] and in [1] was inactive.
